The nature of this experiment: Quantitative high throughput screen for delayed death inhibitors of the malarial parasite plastid, 96 hour incubation. The note with it: P. falciparum luciferase growth. An excerpt:
NIH Molecular Libraries Probe Production Network [MLPCN] NIH Chemical Genomics Center [NCGC] MLPCN Grant: R21 NS059500 Assay Provider: David Fidock and Eric Ekland, Columbia University The goal of this screen is to discover new antimalarial compounds that act by inhibiting the development of the apicoplast in the malarial parasite Plasmodium falciparum. The biochemical processes that make this organelle essential for erythrocytic stage parasites are not well understood. However, antibiotics, such as azithromycin and tetracycline, which target the apicoplast translational machinery, have a potent antimalarial effect. […] We have developed a cell-based assay that measures parasite growth based on the expression of an integrated copy of a firefly luciferase reporter. […] Growth inhibition is detected by a decrease in luciferase activity
Four microliters of culture medium (RPMI 1640 with 0.5% w/v Albumax (GIBCO), 24 mM sodium bicarbonate and 10 ug/mL gentamycin) were dispensed by a Multi-drop Combi into white solid 1536-well plates (Grenier) and 23 nL compound was added by a pin tool. […] Two microliters of luciferase detection reagent was added and luminescence was detected by a ViewLux (PerkinElmer) reader

Activity calls are given as the source filed them. Calls follow the shape of the dose curve; as a rule, active = well fitted inhibition curve with a large enough effect; inconclusive = small, poorly fitted or top-dose-only effect; inactive = flat fitted curve, though single readings scatter.

Take `COc1ccc(COC[C@H](C)N2C[C@@H](C)[C@H](CN(C)S(=O)(=O)c3ccc(F)cc3)OCCCC[C@H](C)Oc3ccc(NC(=O)Nc4ccccc4)cc3C2=O)cc1`: the Potency is 0.0025 µM (active). The figure for `COCCOC(=O)N(C)C[C@@H]1OCCCC[C@H](C)Oc2ccc(NC(=O)Nc3ccccc3)cc2C(=O)N([C@@H](C)CO)C[C@H]1C` is 17.9 µM (active).
